Bioassay records: PubChem BioAssay, National Center for Advancing Translational Sciences (NCATS)
Cruzain inh noDet – cruzain (T. cruzi) inhibition without detergent; P25779; purified cruzain, Z-FR-AMC fluorescence, no detergent; Potency, µM, for the others: max response, negative = inhibition, most hits filed as inhibitors; 200,000 tested, 2.3% active; AID 1476;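 note: plate controls were enzyme without inhibitor for no effect and buffer without enzyme for full effect; nearly all actives have a fitted effect of over 40% in size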
Target sequence (P25779 123-467 limits assumed): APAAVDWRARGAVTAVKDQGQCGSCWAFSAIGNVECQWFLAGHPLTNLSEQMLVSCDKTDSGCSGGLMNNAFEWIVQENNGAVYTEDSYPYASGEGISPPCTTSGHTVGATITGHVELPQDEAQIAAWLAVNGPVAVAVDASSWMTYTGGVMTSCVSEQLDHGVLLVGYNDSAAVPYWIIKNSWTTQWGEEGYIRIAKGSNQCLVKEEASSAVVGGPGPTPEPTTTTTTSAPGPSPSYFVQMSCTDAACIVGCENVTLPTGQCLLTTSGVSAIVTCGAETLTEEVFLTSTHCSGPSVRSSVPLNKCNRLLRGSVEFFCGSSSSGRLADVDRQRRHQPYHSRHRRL
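Detergent-free condition (0.00005% Triton X-100) in acetate buffer pH 5.5 with DTT. 1.5 nM enzyme and compound were pre-mixed 15 min, then 2 uM Z-FR-AMC substrate added; reaction progress from fluorescence change between first and third reads (60 s).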
Cruzain inh Det – inhibitors of Trypanosoma cruzi cruzain with detergent; purified cruzain, Z-FR-AMC fluorescence, 0.01% Triton; Potency, µM, without a hit: max response, negative = inhibition, hits mostly inhibitors; P25779; 200,000 tested, 0.43% active; AID 1478;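 note: plate controls were neutral wells for no effect and buffer without enzyme for full effect; nearly all actives have a fitted effect of over 40% in size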
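Cruzain (1.5 nM) preincubated 15 min at RT with compound in 100 mM sodium acetate pH 5.5, 5 mM DTT, 0.01% Triton X-100. Reaction started with 2 uM Z-FR-AMC; AMC fluorescence (ex 360/em 450 nm) change over 60 s gave rate.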
* marks the source's active call; other numbers are inactive results; ? = inconclusive. Hits are enriched below; roughly 2.5% of the tested compounds scored in any of these assays. Calls come from the whole dose curve; as a rule, active = well fitted curve in the direction sought with a large enough effect; inconclusive = small, poorly fitted or top-dose-only effect, or another doubt; inactive = no such curve, though single readings can be large; an effect the other way counts as inactive or inconclusive. Potency is the fitted concentration of half-maximal effect.

SMILES	Cruzain inh noDet	Cruzain inh Det
COc1ccc(C(=O)NCC(=O)N=Nc2c(O)n(Cc3ccccc3)c3ccccc23)cc1OC	13%	-6%
CCOC(=O)c1cccc(NC(=O)CCS(=O)(=O)c2ccc3c(c2)CC(=O)N3C)c1	-3%	1%
N#Cc1c(NC(=O)CN2CCOCC2)oc(-c2ccccc2)c1-c1ccccc1	?	-7%
COc1ccc(-c2nn(-c3ccccc3)cc2/C=N/NC(=O)c2ccc3c(c2)OCO3)cc1	?	-4%
O=C(O)c1cc(NS(=O)(=O)c2ccc(N3CCOCC3)c([N+](=O)[O-])c2)cc(C(=O)O)c1	-6%	-4%
O=S(=O)(c1ccc(Br)cc1)N1CCn2c(nc3ccccc32)C1	5µM*	-3%
COc1cccc(/C=N/NC(=O)CC2C(=O)NN=C2C)c1OC (stereo not drawn)	0%	-10%
Cc1ccccc1NC(=O)Cn1nnc(C(=O)NCc2ccco2)c1N	4%	0%
Cc1ccnc(N/C=C(\C#N)c2nc(-c3cccc(Br)c3)cs2)c1	25µM*	?
COc1cc(/C=N/Nc2ccccc2)ccc1OC(=O)c1cccs1	13µM*	-3%
O=C(NCc1cccc(F)c1)C1CCCN(C(=O)N2CCOc3ccccc32)C1 (stereo not drawn)	-1%	-4%
Cc1ccc(NC(=O)N2CC3CCCN3c3ccccc32)cc1Cl (stereo not drawn)	32µM*	-16%
O=C(CNC(=O)c1ccc(Cl)cc1Cl)OCC(=O)c1ccc2c(c1)OCCO2	3.2µM*	3.2µM*
Cc1onc(-c2ccccc2)c1C(=O)NC(=S)Nc1sc2c(c1C#N)CCC(C)C2 (stereo not drawn)	7.9µM*	-6%
O=C(CSc1nc(Nc2ccccc2)c2ccccc2n1)c1ccc(Cl)cc1	?	-3%
COc1cc(-c2noc(-c3ccc(N(C)C)c([N+](=O)[O-])c3)n2)cc(OC)c1OC	25µM*	-7%
CCOC(=O)c1c(C)[nH]c(C)c1S(=O)(=O)N1CCCC(C(=O)NCc2cccc(OC)c2)C1 (stereo not drawn)	8%	1%
CC(C)COc1ccc(C(=O)N2CCC(c3nc4ccccc4s3)CC2)cc1	-6%	-12%
CCOC(=O)CNC(=O)Cn1nc(N2CCN(c3ccccc3)CC2)ccc1=O	3%	0%
COc1ccc(C2/C=C\CC(NC(=O)OCC3c4ccccc4-c4ccccc43)CC(=O)N2Cc2ccccc2F)cc1 (stereo not drawn)	13µM*	1%
Cc1sc(NC(=S)NC(=O)c2ccc(C(C)(C)C)cc2)c(C#N)c1C	10µM*	1%
COc1cc(NC(=O)c2cc(Cl)ccc2Cl)ccc1NC(=O)c1cc2ccccc2o1	16µM*	-5%
Cn1cccc1-c1nc2ccc(NC(=O)c3ccco3)cc2[nH]1	-4%	-10%
CCOc1ccc(CCNC(=O)c2cc3c(=O)n(CC)c4ccccc4c3s2)cc1OCC	-18%	1%
Brc1ccccc1-c1nnc(CSc2nncn2-c2ccccc2)o1	-8%	2%
SMILES	Cruzain inh noDet	Cruzain inh Det
CCOc1ccc2c(c1)c(=O)c(C(=O)c1ccc(C)cc1)cn2Cc1ccccc1OC	5%	-1%
Cc1ccc(Cl)cc1Nc1sc(C(=O)c2ccc(F)cc2)c(N)c1S(C)(=O)=O	-27%	-12%
CC(C)(C)OC(=O)N1CCC(c2c(C(=O)NCc3ccco3)cnn2-c2ccccc2Cl)CC1	?	-7%
CCOc1ccc(-c2nnc(SCC(=O)Nc3cccc(C#N)c3)o2)cc1	25µM*	25µM*
COCCCNC(=O)C1CCC(Cn2c(=O)c3sccc3n(C)c2=O)CC1 (stereo not drawn)	15%	0%
Cc1ccc(-n2nc(CO)c(C(=O)NCc3ccccn3)n2)cc1	11%	-1%
CC(C)c1ccc(-c2noc(SCC(=O)N3CCN(c4ccccc4F)CC3)n2)cc1	2%	-2%
Cc1ccc(NC(=O)Cn2c(SCc3cccc(F)c3)nc3ccncc32)c(C)c1	-3%	-22%
Cc1ccc(-c2nn(-c3ccc(F)cc3)c3c2cnc2cc(F)c(F)cc23)cc1	6%	-1%
CCCCCC/C=C1\CC(C(=O)OCC)Oc2ccccc21 (stereo not drawn) (tested in a mixture with another compound)	4%	-2%
CCN1CCN(c2oc(/C=C/c3cc(OC)c(OC)c(OC)c3)nc2C#N)CC1	-4%	-1%
COc1ccc(C(=O)Nc2cccc(OC)c2)cc1	0%	4%
O=C(Nc1ccc2oc(-c3ccc4ccccc4c3)nc2c1)c1ccc2c(c1)OCCO2	10µM*	-3%
O=c1ccn(Cc2ccccc2)c(=O)n1Cc1ccccc1	3%	-4%
Cc1ccc(CSc2ncc(Cl)c(C(=O)Oc3ccc(F)cc3)n2)cc1	-4%	-1%
CCSc1nnc(NC(=O)CSc2nc3c(c(=O)n2-c2ccccc2OC)SCC3)s1	-28%	28µM*
CCOc1c(Br)cc(C2CC(=O)Nc3cc4c(cc32)OCO4)cc1OC (stereo not drawn)	-6%	-1%
CCOc1ccc2c(ccc(/C=C\c3cc(C)c4cccnc4c3O)[n+]2C)c1	0%	3.2µM*
Cc1ccc2scc(N3CCc4ccccc4C3)c(=O)c2c1	8%	-7%
Cc1onc(-c2c(Cl)cccc2Cl)c1C(=O)NC(=S)Nc1sc2c(c1C(N)=O)CCC(C)C2 (stereo not drawn)	4µM*	3%
CCOc1ccc(S(=O)(=O)NCc2ccc3c(c2)CCN3C(=O)c2ccc(C)cc2)cc1	?	-1%
O=S1(=O)c2ccccc2N(Cc2ccc(Cl)cc2F)c2ccccc21	32µM*	-9%
O=C(N/N=C/C=C/c1ccccc1)c1ccncc1	3%	-10%
O=C(Nc1ccc(N2CCOCC2)cc1)c1ccc2nc(-c3ccco3)c(-c3ccco3)nc2c1	-4%	-6%
Cc1ccc(SCc2cc(=O)[nH]c(/N=C(\N)Nc3cccc4ccccc34)n2)cc1	32µM*	0%
SMILES	Cruzain inh noDet	Cruzain inh Det
COc1ccc2[nH]c(=O)c(CN(C3CCCCC3)C(c3nnnn3Cc3ccco3)C(C)C)cc2c1 (stereo not drawn)	?	-24%
CCNC(=S)N/N=C/c1ccc(OCCOc2ccccc2C)cc1	16µM*	2%
CC(C)(C)OC(=O)N1CCC(c2c(C(=O)NCCN3CCc4ccccc4C3)cnn2-c2ccc(F)cc2F)CC1	5%	-3%
COc1ccccc1CNC(=O)Nc1ccc2c(c1)N(C)C(=O)c1ccccc1S2	-3%	-4%
Cc1ccc(NC(=O)C2CCN(S(=O)(=O)c3c(C)noc3/C=C/c3cccs3)CC2)cc1F	?	-2%
COc1ccc([N+](=O)[O-])cc1NC(=O)CSc1nncn1-c1ccccc1	-12%	-5%
CCc1cccc(NC(=O)Cn2c(=O)n(CCc3ccc(OC)c(OC)c3)c(=O)c3ccccc32)c1	17%	1%
Cc1nc(NC(=O)/C=C/c2ccccc2)sc1C(=O)Nc1ccc(Cl)cc1	1%	6%
CC(C)c1ccc(NC(=O)CSC2=Nc3ccccc3C3=NC(CC(=O)NCCc4ccccc4)C(=O)N23)cc1 (stereo not drawn)	2%	-8%
COc1ccccc1/C=C/c1nc(C#N)c(N(C)C)o1	?	14µM*
COc1ccc(-n2c(=O)c3c4c(sc3n(Cc3ccccc3)c2=O)CN(C(C)=O)CC4)cc1OC	?	-2%
CC(=O)N1CC[n+]2c(-c3ccc(Cl)cc3)csc21	-16%	?
O=C(CNC(=O)c1ccccc1)NCC(=O)OCC(=O)c1ccc([N+](=O)[O-])cc1	-6%	-4%
O=C1c2cccc3cccc(c23)C(=O)N1c1ccc2ncccc2c1	?	18µM*
COc1cccc(-c2cc(C(=O)Nc3cc(Cl)ccc3O)on2)c1	-29%	-4%
C/C(=N/NC(=O)c1cc(-c2cccc([N+](=O)[O-])c2)n[nH]1)c1ccc(Cl)cc1	6.3µM*	0%
